According to PubChem BioAssay AID624491 (Broad Institute, 2012):
In all, about 1,800 compounds went through this assay and about 1,400 (78%) were called active. Inconclusive results (about 2%) are left out.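 Rule for the calls: active = fitted curve crossing a set activation limit at or below the highest valid dose tested; inconclusive = flat fit at 30 to 70% activation, or poor fit; inactive = the rest, including signal decreases.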 So high a share suggests a set chosen from earlier hits. These entries were drawn from the full list. Potency and affinity values are given separately.

assay: blockers of NLG process in reporter cells – D54 ERlucT cells, luminescence, cherry-picks, dose response (AID 624491); details: D54 ERlucT glycosylation luciferase reporter, 24 h, 100% = twice neutral-control luminescence; series mostly up to 19.5 µM; activation (NLG inhibition): at the top concentration;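 note: signal gain reflects blocked N-linked glycosylation of a luciferase reporter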

Activation (NLG inhibition), inactive:
O=c1cc(N=Nc2ccc(Cl)cc2)[nH]c(=O)[nH]1 34.3% [at 5 µM]
CCCCCCCCn1c2c(c(=N)c3c1CCC3)CCCC2 73.5%
CCOC(=O)c1ccc(-c2ccc(/C=N/NC(=O)CN(c3cccc(C)c3)S(C)(=O)=O)o2)cc1 212%
O=C(N/N=C\c1ccc([N+](=O)[O-])o1)c1cncc(Br)c1 -28.4%
COc1cc2c(cc1OC)C(C)N(C(=O)Nc1ccccc1)CC2 (stereo not given) 17.2%
CC1c2cc3c(cc2CCN1C(=O)c1ccc(Br)cc1)OCCCO3 (stereo not given) 40%
Nc1nonc1-c1nc2ccccc2n1Cc1ccccc1 30%
Nc1nonc1-c1nc2ccccc2n1CC(=O)N/N=C\c1ccc(-c2ccc(Cl)cc2)o1 70.3%
CCOc1cccc2sc(Nc3nc4ccc(NC(C)=O)cc4s3)nc12 29.5%
Oc1ccc(NCc2ccccc2OCc2ccccc2)cc1 24.1%
CCc1cccc(CC)c1NC(=O)CN1C2CCCC1CC(NC(=O)Nc1cccc(OC)c1)C2 (stereo not given) 119%
Cc1cc(NCCCN(C)C)n2c(nc3ccccc32)c1C#N 23%
CC1Cc2ccccc2N1C(=O)CSc1nn2c(=O)c(C(C)(C)C)nnc2s1 (stereo not given) 30.3%
COc1ccc(OC)c(N(CC(=O)Nc2cccnc2)S(=O)(=O)c2ccc(C)cc2)c1 38.7%
COCC(=O)OC/C(O)=C(\C#N)c1nc2ccccc2[nH]1 -48.3%
CC(C)Oc1ccc(C(=O)Nc2ccc3c(c2)n(C)c(=O)n3C)cc1 4.1% [at 5 µM]
O=C(NC1CCCC(C(F)(F)F)C1)c1ccc([N+](=O)[O-])o1 (stereo not given) -15.2%
O=C(Nc1cccc2ccccc12)c1ccc([N+](=O)[O-])o1 -36%
O=C(Nc1ccc(N2CCCC2)c(Cl)c1)c1ccc([N+](=O)[O-])o1 -78.1%
CCn1cc([N+](=O)[O-])c(C(=O)Nc2nc(-c3ccc(C)c(C)c3)c(C)s2)n1 57.7%
O=C(Nc1nc2ccccc2s1)c1ccc([N+](=O)[O-])o1 3.59%
O=C(NC(=S)Nc1cccc(S(=O)(=O)NC2=NCCC2)c1)c1cc(-c2ccco2)nc2ccccc12 23.7%
COc1ccc(/C=C2\COc3ccccc3C2=O)cc1OC -3.49%
C[C@H](CO)N1C[C@H](C)[C@@H](CN(C)Cc2ccccc2)Oc2ccc(NC(=O)CCCCCC(=O)Nc3ccccc3N)cc2C1=O 4.91% [at 5 µM]
COc1ccc(N(C(=O)CCl)C(C(=O)NC2CCCCC2)c2cccnc2)cc1 (stereo not given) -95.5%
O=C(NC1CCCCC1)C(c1cccnc1)N(C(=O)CCl)c1cccc(Cl)c1 (stereo not given) -94.9%
CC(=O)Cn1ncc(Br)c(Br)c1=O -52.5%
CCN1/C(=C/c2sc(-c3ccccc3C)c[n+]2C)Sc2ccccc21 -9.29%
CCOC(=O)c1c(NC(=O)CCl)sc(C(=O)N(CC)CC)c1C 5.73%
COc1ccc(C(=O)/C=C/Sc2nc3ccccc3o2)cc1 5.52%
CCOc1ccc(N(C)S(=O)(=O)c2ccc(-c3cc(C)no3)s2)cc1 39.3%
Cc1cccc(N(C)S(=O)(=O)c2ccc(-c3cc(C)no3)s2)c1 32.2%
O=C1c2ccccc2-c2n[nH]c(=O)c3ccc(N4CCCCC4)c1c23 41.3%
COc1cc(C2=NOC(C(=O)NCc3ccc(F)cc3)C2)cc(OC)c1OC (stereo not given) 13.2%
CCn1ncc(C2=NOC(C(=O)NCc3ccc(Cl)cc3)C2)c1C (stereo not given) 20.7%
O=C(NCc1ccc(OC(F)(F)F)cc1)C1CC(c2ccc(C(F)(F)F)cc2)=NO1 (stereo not given) 5.51%
COc1cccc(S(=O)(=O)Nc2ccc3c(c2)[C@@H]2C[C@@H](CC(=O)NCc4ccc(Cl)cc4)O[C@@H](CO)[C@@H]2O3)c1 21.2%
COc1cc(-c2cc(-c3ccc(O)cc3)nc(N)c2C#N)ccc1O 32.1%
COc1ccccc1-c1cc(NC=O)c2ncc(-c3cccc(C(C)=O)c3)n2c1 -5.59%
COC(=O)c1cccc(NS(=O)(=O)c2ccc(OC)cc2)c1C 34.1%
O=C(CC1Sc2ccccc2NC1=O)NNc1cccc(Cl)c1Cl (stereo not given) 12%
Cc1c(O)cc2c(c1O)C(=O)CC(c1ccccc1)O2 (stereo not given) 17.8%
CCc1nc(SCC(=O)c2ccc3c(c2)OCCO3)c2ccccc2n1 10.9%
Cc1ccc(C(C)C)c(OCc2nnc(SCC(=O)Nc3ncc(C)s3)n2C)c1 45%
COc1ccc(/C=C2\N=C(c3ccccc3Cl)NC2=O)cc1 20.3%
CCc1ccc(OCC(=O)Nc2ccncc2)c(Br)c1 7.78%
O=C(/C=C/c1cccnc1)c1ccc([N+](=O)[O-])cc1 -16%
NC1=NC(c2ccc(Cl)cc2)C(C(=O)c2ccccc2)N1 (stereo not given) 51.4%
COc1ccc(S(=O)(=O)Nc2cccc3ccc(O)cc23)cc1 29.7%
O=C(CCN1C(=O)/C(=C\c2ccccc2)SC1=S)N1CCCCC1 -1.63%
Cc1ccc(CNC(=O)Cc2ccc(-n3c(=O)[nH]c4ccsc4c3=O)cc2)cc1 35.2%
CCOc1ccc(-n2c(C)cc(C(=O)CCl)c2C)cc1 25.7%
COC(=O)c1c(NC(=O)CN2C(=O)NC3(CCC(C)CC3)C2=O)sc2c1CCC2 (stereo not given) 17%
COC(=O)CNC(c1ccccc1Cl)c1cc(Br)ccc1NC(=O)CCN1CCOCC1 (stereo not given) -5.06%
COc1ccc(CC(=O)Nc2ccc(-c3ccc4nnc(C)n4n3)cc2)cc1OC 4.46% [at 5 µM]
N#CCC(CNc1ncc(C(F)(F)F)cc1Cl)OC(=O)c1ccc(Cl)cc1Cl (stereo not given) 18.6%
Cc1cccn2c(=O)c3cc(C(=O)N4CCCCC4)sc3nc12 -15% [at 5 µM]
COc1ccc(-c2oc3cc(O)c(OC)c(O)c3c(=O)c2OC)cc1 58%
Cc1cccc(N2C(=O)CC(N3CCN(C(=O)c4ccccc4)CC3)C2=O)c1 (stereo not given) -1.39%
CC1=C(n2ccnc2)CCC1=O 37.6%
O=C1CCCC2=C1C(c1ccc(Cl)cc1)n1c(s/c(=C\c3ccc4ccncc4c3)c1=O)=N2 (stereo not given) 28%
O=c1cc(N2CCN(c3ccccc3Cl)CC2)[nH]c(=O)n1Cc1ccc(F)cc1 25%
Nc1c(N(CCC2=CCCCC2)C(=O)COc2ccc(F)cc2)c(=O)[nH]c(=O)n1Cc1ccccc1 62.4%
O=C(N/N=C/c1ccc2c(c1)OCO2)c1cccc2ccccc12 10.1%
COc1cccc(/C=N/NC(=O)c2[nH]nc3c2CCc2ccccc2-3)c1 5.49%
CC(C)(C)c1ccc(C(=O)NNC(=O)c2cccc(Br)c2)cc1 818%
COc1ccc(/C=C/C(=O)c2c(O)cc(OC)cc2OC)cc1 40.4%
COc1ccc(NC(=O)c2cnc(SC)nc2)cc1 75.1%
COc1ccc(/C=C/C(=O)c2ccc3c4c(cccc24)CC3)cc1OC -43.1%
CCN(CC)Cc1cc(Nc2c3ccccc3nc3c4ccccc4n(C)c23)cc(CN(CC)CC)c1O 49.9%
CCOC(=O)c1[nH]c(C)c(C(=O)Nc2cc(Cl)ccc2C)c1C 14.7%
CCOC(=O)c1c(C)[nH]c(-c2csc(N)n2)c1C 20.4%
CCOC(=O)c1[nH]c(COC(=O)CCOc2ccccc2OC)c(C(=O)OCC)c1C 12.1%
CCN(CC)c1ccc(C(=O)n2cnc3ccccc32)cc1 16.8%
CC(=O)N1c2ccccc2C(=O)C1N(C)c1ccc(C)cc1 (stereo not given) -0.122%
COCCNc1nc(-c2ccccc2CO)c2sc(-c3ccccc3)cc2n1 16.9%
CCOC(=O)c1ccc(-n2cccc2/C=C2\NC(=O)NC2=O)cc1 19.5%
O=C(N/N=C\c1cccnc1)c1cc(-c2ccccc2)nc2c(Cl)cccc12 33.7%
O=C(/C=C/c1ccc([N+](=O)[O-])s1)N1CCCCC1 -28.1%
CCN(c1ccccc1)S(=O)(=O)c1ccc(C(=O)NC2CCN(Cc3ccccc3)CC2)cc1 16.6%
Cc1nnc2n(c1=O)N=C(c1ccc(Cl)cc1)CS2 -6.13%
O=C(CN1C2=NCCCN2c2ccccc21)c1ccc([N+](=O)[O-])cc1 36%
CC(C)(C)S(=O)N1Cc2cc(C(=O)NCC(F)(F)F)nc(-c3cccc(-c4cccc(F)c4)c3)c2[C@@H]1CCO (stereo not given in full) -12.7%
Cc1cnc(C(=O)OCC(=O)NC2CCCCCCC2)cn1 16.8%
Cc1ccc(-c2nn(-c3ccccc3)cc2NC(=O)CCl)cc1 -46.9%
COc1ccccc1NC(=O)Cn1nnc(-c2ccccc2NC(=O)c2ccco2)n1 45.5%
CCc1cccc(NC(=O)CN2C(=O)NC3(CCCCCCC3)C2=O)c1 34%
O=C(CN1C(=O)NC2(CCCCC2)C1=O)Nc1ccc2c(c1)CCC2 44.6%
Cc1ccc(C)c(N2CCN(S(=O)(=O)c3ccc(-c4ccc(=O)[nH]n4)o3)CC2)c1 86.2%
Cn1cnc([N+](=O)[O-])c1Oc1ccc2ccccc2c1 1.95%
CCn1c(=O)cc(C(=O)OC)sc1=Nc1ccc(F)c(F)c1 26%
O=C1c2cccc3c([N+](=O)[O-])ccc(c23)C(=O)N1CC1CCCO1 (stereo not given) 16.3%
O=c1cc(-c2ccccc2)[nH]n1-c1nc2ccccc2[nH]1 -34.9%
Nc1cc2c(cc1Br)-c1c(C(=O)O)cccc1C2O (stereo not given) 8.32%
CO/N=C/c1ccc(OC)c(Oc2nc(OC)cc(OC)n2)c1 60.6%
O=C(COc1ccc(/C=N/NC(=O)c2cc3ccccc3o2)cc1Br)Nc1ccccc1 103%
CCCCCC[n+]1ccccc1/C=C/c1ccc(N(C)C)cc1 5.17%
CCC1=Nc2cc(C(=O)NCc3ccco3)ccc2Sc2ccc(Cl)cc21 50.7% [at 5 µM]
Cc1nnc2ccc(-c3ccc(NC(=O)c4ccco4)cc3)nn12 61.9%
O=C(COc1ccc(/C=N/NC(=O)c2cc3ccccc3o2)cc1Cl)Nc1ccccc1 -67.6%
CC(=O)c1ccc(Nc2c3c(nc4ccccc24)CCCC3)cc1 52.1%
CCn1cc2nc(SCC(=O)Nc3ccc(OC)cc3OC)n(Cc3ccc(OC)cc3)c(=O)c2n1 -4.31%
COc1cc(Nc2c3ccccc3nc3ccccc23)cc(OC)c1OC -81.2%
COc1ccc(NC(=O)CSc2nc3ccsc3c(=O)n2Cc2ccccn2)c(OC)c1 9.56%
COC(=O)c1cccc(Nc2c3c(nc4ccccc24)CCC3)c1 39.7%
